Measured values: PubChem BioAssay (NCI)
Where “and” joins values, the source holds several entries; their conditions need not be identical. Equal entries are not always repeated. About 83,000 compounds went through this panel and 20% of them were active in at least one assay; those are over-represented in the sample as a whole.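 Each cell line was grown in a 96-well plate and treated with one concentration of compound for 48 hours. Values below 10 were considered active.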

Legend:
Assay in all cases: NCI-60 one-dose screen, 48 h (100 = growth as untreated, 0 = no growth, -100 = all killed)
Settings in all cases: 10 µM unless noted
NCI-H23 lung = system: NCI-H23 lung
NCI-H226 lung = system: NCI-H226 lung
NCI-H322M lung = system: NCI-H322M lung
HOP-62 NSCLC = system: HOP-62 NSCLC
HOP-92 NSCLC = system: HOP-92 NSCLC
NCI-H522 lung = system: NCI-H522 lung
A549/ATCC NSCLC = system: A549/ATCC NSCLC
786-0 renal = system: 786-0 renal
COLO 205 colon = system: COLO 205 colon
DU-145 prostate = system: DU-145 prostate
K-562 leukemia = system: K-562 leukemia
MALME-3M melanoma = system: MALME-3M melanoma
MDA-MB-231 breast = system: MDA-MB-231 breast
RXF 393 renal = system: RXF 393 renal
SF-268 CNS = system: SF-268 CNS
SF-295 CNS = system: SF-295 CNS
SF-539 CNS = system: SF-539 CNS
UACC-257 melanoma = system: UACC-257 melanoma
M14 melanoma = system: M14 melanoma
NCI-H460 lung = system: NCI-H460 lung

Measured: growth

CCC(C)(O)CCC(C)(O)CC (centres undefined)
inactive: NCI-H23 lung 87.1% | NCI-H226 lung 108% | NCI-H322M lung 102% | HOP-62 NSCLC 93.5% | HOP-92 NSCLC 104% | NCI-H522 lung 103% | A549/ATCC NSCLC 106% | 786-0 renal 99.3% | COLO 205 colon 108% | DU-145 prostate 105% | K-562 leukemia 99.3% | MALME-3M melanoma 93.6% | MDA-MB-231 breast 109% | RXF 393 renal 130% | SF-268 CNS 99.2% | SF-295 CNS 102% | SF-539 CNS 103% | UACC-257 melanoma 106% | M14 melanoma 103%

CC(=O)Nc1ccc2oc(=O)ccc2c1
inactive: NCI-H23 lung 101% | NCI-H226 lung 96.5% | NCI-H322M lung 101% | HOP-62 NSCLC 96.7% | HOP-92 NSCLC 95% | NCI-H522 lung 93.3% | A549/ATCC NSCLC 102% | 786-0 renal 81.6% | COLO 205 colon 107% | DU-145 prostate 100% | K-562 leukemia 64.9% | MALME-3M melanoma 110% | MDA-MB-231 breast 94.6% | RXF 393 renal 103% | SF-268 CNS 114% | SF-295 CNS 108% | SF-539 CNS 99.1% | UACC-257 melanoma 104% | M14 melanoma 100%

CS(=O)(=O)c1nsc(N)n1
inactive: NCI-H23 lung 94.7% | NCI-H226 lung 99.2% | NCI-H322M lung 98.4% | HOP-62 NSCLC 89.5% | HOP-92 NSCLC 111% | NCI-H522 lung 91.1% | A549/ATCC NSCLC 87.7% | 786-0 renal 106% | COLO 205 colon 103% | DU-145 prostate 109% | K-562 leukemia 98.7% | MALME-3M melanoma 101% | MDA-MB-231 breast 106% | RXF 393 renal 108% | SF-268 CNS 100% | SF-295 CNS 104% | SF-539 CNS 102% | UACC-257 melanoma 84.9% | M14 melanoma 104%

O=c1[nH]c(=O)n(C2OC(CO)C(O)C2O)cc1I (centres undefined)
inactive: NCI-H23 lung 104% and 108% | NCI-H226 lung 91.8% and 117% | NCI-H322M lung 100% and 102% | HOP-62 NSCLC 101% and 96.4% | HOP-92 NSCLC 77.7% | NCI-H522 lung 80.5% and 112% | A549/ATCC NSCLC 96.3% and 100% | 786-0 renal 105% and 108% | COLO 205 colon 114% and 102% | DU-145 prostate 117% and 112% | K-562 leukemia 95.1% and 128% | MALME-3M melanoma 100% and 107% | MDA-MB-231 breast 109% and 111% | RXF 393 renal 114% and 123% | SF-268 CNS 102% and 112% | SF-295 CNS 125% and 102% | SF-539 CNS 105% and 102% | UACC-257 melanoma 97.3% and 101% | M14 melanoma 104% and 90.5%

CN(C)C(=S)N(C)C
inactive: NCI-H23 lung 99.4% | NCI-H226 lung 108% | NCI-H322M lung 140% | HOP-62 NSCLC 95.6% | HOP-92 NSCLC 93.4% | NCI-H522 lung 83.2% | A549/ATCC NSCLC 100% | 786-0 renal 108% | COLO 205 colon 123% | DU-145 prostate 110% | K-562 leukemia 106% | MALME-3M melanoma 165% | MDA-MB-231 breast 111% | RXF 393 renal 114% | SF-268 CNS 103% | SF-295 CNS 112% | SF-539 CNS 99.2% | UACC-257 melanoma 107% | M14 melanoma 101%

Cc1cc(-c2ccc(N=Nc3c(C)nn(-c4ccc(S(=O)(=O)O)cc4)c3O)c(C)c2)ccc1N=Nc1ccc(O)c(C(=O)O)c1
inactive: NCI-H23 lung 99.1% | NCI-H226 lung 82.2% | HOP-62 NSCLC 87.7% | NCI-H460 lung 109% | HOP-92 NSCLC 109% | NCI-H522 lung 87.9% | A549/ATCC NSCLC 104% | 786-0 renal 103% | COLO 205 colon 94% | DU-145 prostate 108% | K-562 leukemia 104% | MALME-3M melanoma 111% | MDA-MB-231 breast 97.2% | RXF 393 renal 113% | SF-268 CNS 97.6% | SF-295 CNS 93.4% | SF-539 CNS 101% | UACC-257 melanoma 101% | M14 melanoma 107%
